Biological target: T1, SPIC (Homo sapiens, UniProt Q8N5J4 1-248)
T1 sequence: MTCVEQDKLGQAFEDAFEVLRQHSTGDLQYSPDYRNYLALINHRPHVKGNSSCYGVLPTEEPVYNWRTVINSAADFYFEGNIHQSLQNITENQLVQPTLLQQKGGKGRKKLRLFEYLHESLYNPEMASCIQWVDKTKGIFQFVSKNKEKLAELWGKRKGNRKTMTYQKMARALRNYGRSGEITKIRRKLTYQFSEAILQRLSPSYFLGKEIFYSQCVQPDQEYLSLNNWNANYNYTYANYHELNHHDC
Test: DAPPL (digital affinity profiling via proximity ligation, sequencing); 10 mM Tris-HCl pH 7.5, 50 mM NaCl, 1 mM DTT, 4% glycerol, room temperature, 30 min; GST-TFs on glutathione beads, 16-mer random dsDNA library, 0.1% formaldehyde crosslink after washing; high values mean tight binding
Settings: protein: recombinant; tags: N-terminal GST; dsDNA, one strand shown
Method in brief: (§1)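 Beads coated with glutathione captured GST-fused human transcription factors that had been expressed in yeast, and the factors were then given DNA barcodes and pooled with a tag-only sample. The pools were incubated with 200 nmole of a random double-stranded 16-mer DNA library in Tris/NaCl/DTT/glycerol buffer for 30 min at room temperature, washed, crosslinked with 0.1% formaldehyde and proximity-ligated with BsaI/T4 ligase at 37 °C for 1 h. PCR amplification and Illumina NextSeq500 sequencing came last. Binding signal is each hexamer's read frequency for a factor divided by its frequency for the tag-only sample.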

Sequence	binding signal
ATTTAA	1.22 fold enrichment (6-mer frequency, TF over GST control)
CCTGAC	1.3 fold enrichment (6-mer frequency, TF over GST control)
CCCGAT	1.29 fold enrichment (6-mer frequency, TF over GST control)
TAGTAT	1.43 fold enrichment (6-mer frequency, TF over GST control)
AAACCT	1.09 fold enrichment (6-mer frequency, TF over GST control)
GTCTCG	1.21 fold enrichment (6-mer frequency, TF over GST control)
ACTTCA	1.55 fold enrichment (6-mer frequency, TF over GST control)
CTCAAT	1.17 fold enrichment (6-mer frequency, TF over GST control)
CCAATA	1.18 fold enrichment (6-mer frequency, TF over GST control)
GCCTTA	1.07 fold enrichment (6-mer frequency, TF over GST control)
GATTCA	1.14 fold enrichment (6-mer frequency, TF over GST control)
GCTCCA	1.08 fold enrichment (6-mer frequency, TF over GST control)
TCCTTT	1.76 fold enrichment (6-mer frequency, TF over GST control)
CATTCT	1.31 fold enrichment (6-mer frequency, TF over GST control)
TTCCTG	2.31 fold enrichment (6-mer frequency, TF over GST control)
CCTCCT	1.47 fold enrichment (6-mer frequency, TF over GST control)
TATGAT	1.29 fold enrichment (6-mer frequency, TF over GST control)
CGATCT	1.46 fold enrichment (6-mer frequency, TF over GST control)
AGCTAT	1.15 fold enrichment (6-mer frequency, TF over GST control)
TTATGC	1.55 fold enrichment (6-mer frequency, TF over GST control)
CTTGCC	1.66 fold enrichment (6-mer frequency, TF over GST control)
TATCAT	1.25 fold enrichment (6-mer frequency, TF over GST control)
ATTTCA	1.18 fold enrichment (6-mer frequency, TF over GST control)
TCTCGA	1.35 fold enrichment (6-mer frequency, TF over GST control)
TACGCT	1.21 fold enrichment (6-mer frequency, TF over GST control)
CTGCTG	1.47 fold enrichment (6-mer frequency, TF over GST control)
GCCTCG	1.07 fold enrichment (6-mer frequency, TF over GST control)
TATTGA	1.2 fold enrichment (6-mer frequency, TF over GST control)
TTGATA	1.36 fold enrichment (6-mer frequency, TF over GST control)
TGGATG	1.46 fold enrichment (6-mer frequency, TF over GST control)

Biological target: ELF4 (Homo sapiens, UniProt Q99607 1-663)
Sequence (Q99607 whole entry): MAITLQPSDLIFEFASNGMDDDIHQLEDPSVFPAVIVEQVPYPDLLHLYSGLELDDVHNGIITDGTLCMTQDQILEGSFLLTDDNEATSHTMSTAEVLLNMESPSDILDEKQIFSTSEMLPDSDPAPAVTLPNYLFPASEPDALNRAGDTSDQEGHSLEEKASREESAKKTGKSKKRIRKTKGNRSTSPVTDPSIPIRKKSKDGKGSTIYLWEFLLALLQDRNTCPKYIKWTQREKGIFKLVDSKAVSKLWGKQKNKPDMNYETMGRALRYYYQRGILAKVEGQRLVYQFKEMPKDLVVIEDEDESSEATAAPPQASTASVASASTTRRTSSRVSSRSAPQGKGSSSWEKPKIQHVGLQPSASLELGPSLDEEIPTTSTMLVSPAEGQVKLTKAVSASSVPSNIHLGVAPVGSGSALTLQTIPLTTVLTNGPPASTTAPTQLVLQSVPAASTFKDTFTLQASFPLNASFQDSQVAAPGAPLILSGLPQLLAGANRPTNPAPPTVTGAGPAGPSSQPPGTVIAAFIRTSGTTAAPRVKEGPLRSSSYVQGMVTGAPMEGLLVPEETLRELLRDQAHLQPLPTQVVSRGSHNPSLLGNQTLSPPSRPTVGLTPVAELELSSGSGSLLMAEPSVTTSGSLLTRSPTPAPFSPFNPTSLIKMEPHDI
Test: as above
Settings: protein: recombinant; tags: N-terminal GST; dsDNA, one strand shown
Method in brief: as §1

Sequence	binding signal
ATATAC	1.13 fold enrichment (6-mer frequency, TF over GST control)
CTTTCC	1.9 fold enrichment (6-mer frequency, TF over GST control)
ACGTCT	1.28 fold enrichment (6-mer frequency, TF over GST control)
TCTACT	1.34 fold enrichment (6-mer frequency, TF over GST control)
TTGGTT	1.42 fold enrichment (6-mer frequency, TF over GST control)
GTTCTG	1.14 fold enrichment (6-mer frequency, TF over GST control)
ATGGTT	1.32 fold enrichment (6-mer frequency, TF over GST control)
TCCTTG	1.27 fold enrichment (6-mer frequency, TF over GST control)
CGACTC	1.41 fold enrichment (6-mer frequency, TF over GST control)
AAGTCC	1.19 fold enrichment (6-mer frequency, TF over GST control)
ATTTAA	1.13 fold enrichment (6-mer frequency, TF over GST control)
CCTGAC	1.42 fold enrichment (6-mer frequency, TF over GST control)
CCCGAT	1.23 fold enrichment (6-mer frequency, TF over GST control)
TAGTAT	1.3 fold enrichment (6-mer frequency, TF over GST control)
AAACCT	1.16 fold enrichment (6-mer frequency, TF over GST control)
GTCTCG	1.43 fold enrichment (6-mer frequency, TF over GST control)
ACTTCA	1.33 fold enrichment (6-mer frequency, TF over GST control)
CTCAAT	1.26 fold enrichment (6-mer frequency, TF over GST control)
CCAATA	1.29 fold enrichment (6-mer frequency, TF over GST control)
GCCTTA	1.3 fold enrichment (6-mer frequency, TF over GST control)
